# Assay outcomes as filed in PubChem.
# MRP resist rev: reverses drug resistance mediated by MRP. AID 602. 85,000 tested, 0.04% active. differential viability (reversal), % at 10 µM. H69AR cells + 2 uM doxorubicin, CellTiter-Glo, 72 h;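 active means viability drop by adding the cancer drug above about 55%, with treated viability meeting a 40% cutoff, limit read from the data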;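 further: viability without doxorubicin minus viability with 2 µM doxorubicin for each compound; larger differential means the compound sensitizes cells more to doxorubicin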
# CYP2C19 inh: human CYP2C19 inhibition; inhibition, % at 5 µM; 96,000 tested, 21% active; P33261; CYP2C19 Supersomes, luciferin-H EGE luminescence, 30 min;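 active means CYP2C19 inhibition above a set limit at 5 µM in the primary screen, cut at about 50% in these data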;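 further: plate controls were negative control wells for no effect and 2.5 mM tranylcypromine positive control for full effect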
# MRP1 act: MRP-1 activation. H69AR cells + doxorubicin, viability rescue, CellTiter-Glo. viability increase, % at 10 µM. 140,000 tested, 0.61% active;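 active means viability gain under doxorubicin at or above a set limit, the compound median plus 3 SD, cut at about 4.7% in these data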;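 further: MRP-1 overexpressing cells given doxorubicin 25 µM after compound pretreatment; 18-22 h compound pretreatment then 72 h with doxorubicin before readout; 0% = doxorubicin-only wells and 100% = vehicle-treated cells without doxorubicin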
# CYP2C9 activ: CYP2C9 (human) activation; recombinant CYP2C9, luciferin-H conversion, luminescence; stronger effect = higher value; factor 1 = untreated enzyme, 0 = blocked; activation factor at 5 µM; 96,000 tested, 1.4% active;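 active means activation factor of 2 or more for CYP2C9 at a 5 µM dose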;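 further: 0 = sulfaphenazole-blocked wells and 1 = vehicle-only wells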
# Target sequence (P11712 whole entry, looked up): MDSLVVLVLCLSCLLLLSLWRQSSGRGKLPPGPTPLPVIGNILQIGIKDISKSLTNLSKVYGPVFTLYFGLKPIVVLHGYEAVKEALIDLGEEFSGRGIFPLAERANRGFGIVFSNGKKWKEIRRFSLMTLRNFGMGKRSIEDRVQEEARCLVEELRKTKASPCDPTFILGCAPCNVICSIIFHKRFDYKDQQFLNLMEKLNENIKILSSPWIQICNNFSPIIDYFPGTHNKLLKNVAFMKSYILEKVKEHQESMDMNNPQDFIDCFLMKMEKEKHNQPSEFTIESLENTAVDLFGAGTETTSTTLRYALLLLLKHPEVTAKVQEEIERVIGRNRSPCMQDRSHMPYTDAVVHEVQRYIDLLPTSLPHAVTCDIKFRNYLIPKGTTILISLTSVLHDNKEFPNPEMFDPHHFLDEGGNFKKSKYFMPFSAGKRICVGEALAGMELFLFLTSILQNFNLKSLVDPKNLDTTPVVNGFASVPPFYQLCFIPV
# CYP2C9 inhib: human CYP2C9 inhibition | 96,000 tested, 20% active | P11712 | CYP2C9 Supersomes, luciferin-H conversion, luminescence | inhibition, % at 5 µM;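 active means blocking of liver enzyme CYP2C9 beyond about 50% at 5 µM, limit read from the data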
# CYP2C19 activ: increases human CYP2C19 enzyme activity. activation factor at 5 µM. 96,000 tested, under 10 active. AID 1025. P33261. recombinant CYP2C19, luciferin-H EGE luminescence; stronger effect = higher value; 0 = fully inhibited enzyme, 1 = untreated enzyme;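 active means activation factor of at least 2 at 5 µM in the primary screen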;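 further: 0 = wells with 2.5 mM tranylcypromine and 1 = vehicle-only wells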
# Starred values were filed as active, the others as inactive; x = no result shown. A selection: hits, their analogues and other compounds. The true share with any hit is near 21%.
SMILES,MRP resist rev,CYP2C19 inh,MRP1 act,CYP2C9 activ,CYP2C9 inhib,CYP2C19 activ
O=S(=O)(Nc1ccc2c(c1)oc1ccccc12)N1CCCC1,-2,47,0,0.1,89*,0.5
Cc1cccc(CSc2nc3sc(C)c(C)c3c(=O)n2Cc2ccco2)c1,6,42,1,0.2,84*,0.6
CCCOC(=O)Nc1nnc(CCC)s1,9,5,0,0.9,10,1
Cc1cc(NCCN2CCOCC2)n2nc(C)c(-c3ccccc3)c2n1,8,-9,-1,1.2,-22,1.1
Cc1ccc(NC(=O)c2cc(S(=O)(=O)N3CCOCC3)c(Br)s2)cc1,x,x,-2,x,x,x
CC(C)C[C@@H]1NC(=O)[C@H](C(C)C)NC(=O)c2cc([N+](=O)[O-])cc(I)c2OCC[C@@H](C(N)=O)NC1=O,x,x,0,x,x,x
Cc1ccc(NCc2nnc3n2CCCCC3)cc1,3,75*,-1,1,-1,0.2
CC(OC(=O)c1cccs1)C(=O)NCc1ccco1 (stereo not given),-5,86*,-2,0.6,37,0.1
O=C(CSc1ncccn1)NCc1ccc(F)cc1,5,26,0,1.1,-6,0.7
Cc1ccccc1N1CCN(S(=O)(=O)c2ccc3oc(=O)ccc3c2)CC1,6,41,2,0.2,80*,0.6
CN(C)C(=O)CSc1nnc2sc3ccccc3n12,x,2,x,1.3,-32,1
Cc1ccc(Oc2cc(C)nc(-c3ccccc3O)n2)cc1,-13,76*,-1,0.2,79*,0.2
CCN(CCNC(=O)C1CCCN(Cc2nc(-c3ccc(OC)cc3)oc2C)C1)c1ccccc1 (stereo not given),-20,55*,-3,0.4,61*,0.4
COc1ccc(N=Cc2cc3c(cc2O)OC(N)=C(C#N)C3c2ccccc2)cc1 (stereo not given),x,x,-4,x,x,x
COC(=O)CC1SC(=O)NC1=Nc1ccc(OC)cc1 (stereo not given),-11,40,0,0.8,18,0.6
CCOC(=O)c1ccc2c(c1)nc(C1CCN(S(=O)(=O)c3cccs3)CC1)n2CC,-22,84*,-4,0.1,87*,0.2
O=C(Nc1ccc(S(=O)(=O)N2CCCc3ccccc32)cc1)C1CCCO1 (stereo not given),-13,60*,-4,0.3,65*,0.4
CCc1ccc(OCC(=O)Nc2cc(S(=O)(=O)CC)ccc2O)cc1,x,3,2,0.2,79*,1
CCCn1c(SCC(=O)NCCc2ccccc2)nnc1-c1ccccn1,1,56*,-1,0.4,56*,0.4
CCN(CCCNC(=O)Cn1ncc2c(=O)oc3ccccc3c21)c1cccc(C)c1,-29,64*,-3,0.3,70*,0.4
CCCNS(=O)(=O)c1ccc(CCC(=O)N2CCN(c3ccc(OC)cc3)CC2)cc1,-1,80*,-2,0.1,87*,0.2
O=C(N/N=C/c1ccccc1OCc1ccccc1)c1cccs1,x,x,0,x,x,x
COc1ccc(S(=O)(=O)n2nc(-c3ccc(Cl)cc3)cc2N)cc1OC,0,83*,0,0.2,80*,0.2
O=C(N/N=C/c1cccc(Oc2ccc([N+](=O)[O-])cc2[N+](=O)[O-])c1)c1cncc(Br)c1,-22,x,-6,x,x,x
CCOC(=O)C1CCCCN1Cc1ccccc1C(F)(F)F (stereo not given),-26,95*,0,0.5,52*,0
SMILES,MRP resist rev,CYP2C19 inh,MRP1 act,CYP2C9 activ,CYP2C9 inhib,CYP2C19 activ
Cc1ccc(NC(=O)COC(=O)c2ccn(C)n2)cc1,3,79*,2,0.7,35,0.2
O=C(CSc1nc(-c2ccccc2)cs1)N1CCN(C(=O)c2ccco2)CC1,x,62*,-2,1.2,-16,0.4
CCOC(=O)N1CCN(C(=O)CCn2c(=S)[nH]c3cc(OCC)c(OCC)cc3c2=O)CC1,-5,7,-4,0.8,24,0.9
O=C1CC(c2cccc(Cl)c2)CC(O)=C1C=NCCCO (stereo not given),0,11,0,2.7*,-170,0.9
COCCCn1c(Cc2ccccc2)nnc1SCC(=O)N1CCCCC1,9,14,0,0.6,38,0.9
Cc1ccc(-n2ncc3c(NCCCN4CCOCC4)ncnc32)c(C)c1,-3,-11,-1,1,-2,1.1
O=C(CN(Cc1cccs1)S(=O)(=O)c1ccc(S(=O)(=O)NC2CCCCC2)cc1)Nc1ccccc1,x,x,-4,x,x,x
Cc1ccccc1CNC(=O)c1ccccc1,19,57*,-2,0.9,11,0.4
O=C(Cc1cccs1)Nc1nc2c(s1)CCCC2,2,10,0,0.8,20,0.9
CCC(=O)c1ccc2ncccc2c1,x,x,0,x,x,x
CCNc1nc(N)nc(Oc2ccc(OCCOc3ccccc3)nn2)n1,8,0,-1,1,-1,1
CCN(CC)S(=O)(=O)c1ccc(C(=O)NCc2n[nH]c(=S)n2Cc2ccccc2)cc1,x,-7,1,0.9,14,1.1
Cc1ccc(NC(=O)C2CCCN(S(=O)(=O)c3cnc[nH]3)C2)c(Br)c1 (stereo not given),16,93*,0,0.1,95*,0.1
COc1ccc2[nH]c3c(N4CCC(O)(c5cccc(C(F)(F)F)c5)CC4)ncnc3c2c1,x,40,-8,0.3,67*,0.6
COc1ccccc1N1CCN(C(=O)c2cc(-c3ccc(C)cc3)on2)CC1,15,19,3,0.6,41,0.8
COc1ccc(C)cc1S(=O)(=O)Nc1ccccc1,-6,24,-1,0.6,38,0.8
NC(=O)C1(N2CCCCC2)CCN(C(=O)NC23CC4CC(CC(C4)C2)C3)CC1,7,14,-1,0.4,56*,0.9
CCOc1cc(C(=S)N2CCOCC2)ccc1OS(=O)(=O)c1ccccc1[N+](=O)[O-],x,x,-3,x,x,x
Cc1nn(-c2ccccc2)c(NC(=O)c2cccs2)c(-c2ccccc2)c1=O,x,x,-2,x,x,x
NC(=O)CSc1nnc(Cc2cccs2)n1C1CCCCC1,23,-6,-3,1.1,-11,1.1
Cc1ccc(/C=N/NC(=O)Cc2c[nH]c3ccccc23)c(C)c1,x,10,-1,0.7,34,0.9
Cc1ccccc1Cn1cc(/C=N/n2cnnc2)c2ccccc21,4,91*,-1,0.3,74*,0.1
CC(=O)N=c1sc2ccccc2n1C,8,28,-2,0.9,14,0.7
Cc1cc(S(=O)(=O)NC2CCCC2)ccc1F,-2,26,-2,0.9,12,0.7
O=C(Nc1nccs1)C1CCCN1S(=O)(=O)c1ccc(Cl)cc1 (stereo not given),-5,48,1,0.3,69*,0.5
